These results are taken from the supplement of paper PMC6555819.

For one assay, the system named is PXR homodimer (NR concentration 270 nM). Description: PBM binding z-score (relative to random genomic background probes); higher = stronger binding; sequences stand for … in GC…GCGATTGACAGCGTAGAATGAAGG
In short, it runs like this: (§1)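 Probes were double-stranded and carried 34-nt variable regions with direct-repeat seeds, single-nucleotide variants, half-site ablations and random human genomic background sequences, printed on custom Agilent 4×180K protein-binding microarrays. Arrays were incubated 1 h with ligand-free nuclear receptor dimers in PBS pH 7.4, 2% milk, 0.02% Triton X-100, 1 mM DTT, 0.2 mg/mL BSA and 0.4 mg/ml salmon testes DNA. Antibodies against each partner (one per run) detected binding, and scanned fluorescence was regression-normalized. Binding z-scores use the random background probes as reference.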
TAGCCTAGGTCATTCAGGGGCCAGTCTAGAAAGC: the PBM binding z-score is -0.494.
As to TCTCCTAGGTCAGTTGGTCAGCTAACGAGCTGCC, the PBM binding z-score is -0.3.
Consider ATCGAAAGGTCGTGAGGTGAGTGTACAGAAAGGC, for which the PBM binding z-score turned out to be 0.525.
Still for that read-out and setting: for CGTCAAAGTTCAAGGTAACGGAACAGAAAGCAGC the value was 2.13.
On the same count and under the same terms, for ACTATTAGTTGAGACGAGGGCAAACGATAGGTTG the value was 0.478; for TCGAGTAGGTTAGGGGCTTTCAGAATGGCGTCGA, -0.00687.
In turn, CGAGCTAGGTCAAGGACAGTGAATCTCCGCACGC gave a PBM binding z-score of -0.22.
The same measure, in the same setting: the figure for ATCTCTAGGTAAGAAGTTCAGTGAAAGAGAGGAC is 1.32; for TTACCAAGGGGAGCTGAGGTCGTTGATCCAACTC it is 0.544.
The sequence ACAGACAGTTGAGTGAAGGTAACTCAGCTGGACG yielded a PBM binding z-score of -0.571.
TCTCGGAGGACACGTAAGGTCAGAGCTCGACATC showed a PBM binding z-score of 0.734.
ATCTCTAGGTAACAAGTTAAGTGAAAGAGAGGAC registered a PBM binding z-score of 0.574.
Turning to CTCGAAAAGTCGTGCTCAGGTGAGTATACCAAAC, the PBM binding z-score was found to be 0.0183.
On to TGAATGAGGTTATAAGCTCAGGGAACGTTGCAAA, for which the PBM binding z-score was -0.553.
On the same count and under the same terms, the figure for AGAATGAGGTTATAAAGATCAGGGAATTGCGGTC is 0.572.
CAAACTAGGTCACCGGAAGGTCAACGTCCGCATG showed a PBM binding z-score of 1.29.
ATAGGTAGGTTAGCTGGGGTCATTCAGACTAGGC: the PBM binding z-score was 4.41.
TCTATTAGTTGACTAGGGCAACCGAAACAGCGGA: the PBM binding z-score turned out to be 0.269.

The next assay relates to RARa:RXR (NR concentration 270 nM, RXRa partner concentration 90 nM). The description is as above. Put shortly:
as §1
AAATGTAGGTTATCGGGTCATTCAGTTTGCGCAT showed a PBM binding z-score of 3.72.
TCTTGTAGATCAACAGGAGGTAAAGAAAGATCGA showed a PBM binding z-score of -0.044.
Consider CCTTACGGGTCACGAGGTTATGGCACGACGAGCG, for which the PBM binding z-score was 5.67.
CCTCGGAGGACAGAAGATCAGAGCTGTCCGCTTT yielded a PBM binding z-score of -0.512.
TTACCAAGGCGAGCTGAGGTCGTTGATCCAACTC had a PBM binding z-score of 1.57.
The sequence TCTAGTAGATCAGCAGGTTAAGAAAGCTGGCCAA gave a PBM binding z-score of 0.387.
Sequence GCGACTGGGGCATCAGCAGGTTACGATAACTTAA registered a PBM binding z-score of 0.42.
Take CGAACTAGGTCATCCAGGACAGTAAATACATTGA: the PBM binding z-score stood at 2.69.
With ACTATTAGTTGAGACGAAGGCAACCGATAGGTTG, the PBM binding z-score is -0.552.
The sequence TCGAGTTGGTTAGTCGGGGCATTCAGCCAACATA had a PBM binding z-score of 0.142.
On to TAGCCTAGGTCATTCAGGGGCCTGTATAGAAAGC, for which the PBM binding z-score stood at 2.51.
In turn, TAGCCAAGGTCATGGGCCAGTATACCACGCGAAC had a PBM binding z-score of 4.73.
Still for that read-out and setting: the figure for TCTAGTTGGGCACGGAGGTCACACACGACGGGTA is 4.24; for ATCTCTAGGTAAAGTACAGTGAAAGATCGATAGA it is 0.369; for GTACCAAGATGAATAGGTCGTTGATGAGTAGGCG it is 0.0569.
Same read-out and setting: the figure for CGAACTAGGTCCGAACAGGACAGTGAAGGATGAT is -0.746.
CTCGAAAGGTCGTTCTCAGGTGAGTATACCAAAC returned a PBM binding z-score of 4.19.
CAAACTAAGTCAAGGTCAAAGTCGGTTTGTGCCA showed a PBM binding z-score of 4.9.
On the same count and under the same terms, for GTTGCTAGGTCAGGTTGGTCAGCTAACGGGTACG the value was 0.933.
CCAACGAGGGCATGAGTTGATAGCAAATGCCGAT: the PBM binding z-score is 0.447.
On the same count and under the same terms, for TCTTGTAGATCGGCAGGTTAAGAAAGCTGGCCAA the value was 0.55.
In turn, TCGAGTAGGTTAGGGGCATTCAAAATGGCGTCGA registered a PBM binding z-score of 0.797.
In turn, TAGCCTAGGTCATTCAGGGGCCAGTCTAGAAAGC returned a PBM binding z-score of 3.47.
Consider TCTCCTAGGTCAGTTGGTCAGCTAACGAGCTGCC, for which the PBM binding z-score worked out at 0.918.
Take ATCGAAAGGTCGTGAGGTGAGTGTACAGAAAGGC: the PBM binding z-score is 3.97.
Consider CGTCAAAGTTCAAGGTAACGGAACAGAAAGCAGC, for which the PBM binding z-score was found to be 3.36.
For ACTATTAGTTGAGACGAGGGCAAACGATAGGTTG, the PBM binding z-score is 0.637.
As for TCGAGTAGGTTAGGGGCTTTCAGAATGGCGTCGA, the PBM binding z-score is -0.485.
On the same count and under the same terms, the figure for CGAGCTAGGTCAAGGACAGTGAATCTCCGCACGC is 2.02; for ATCTCTAGGTAAGAAGTTCAGTGAAAGAGAGGAC it is 0.518; for TTACCAAGGGGAGCTGAGGTCGTTGATCCAACTC it is 1.03.
As for ACAGACAGTTGAGTGAAGGTAACTCAGCTGGACG, the PBM binding z-score is -0.397.
TCTCGGAGGACACGTAAGGTCAGAGCTCGACATC had a PBM binding z-score of 3.13.
Consider ATCTCTAGGTAACAAGTTAAGTGAAAGAGAGGAC, for which the PBM binding z-score is 0.842.
As for CTCGAAAAGTCGTGCTCAGGTGAGTATACCAAAC, the PBM binding z-score is 0.523.
In turn, TGAATGAGGTTATAAGCTCAGGGAACGTTGCAAA came in with a PBM binding z-score of 1.26.
In the case of AGAATGAGGTTATAAAGATCAGGGAATTGCGGTC, the PBM binding z-score was determined as 1.58.
On the same count and under the same terms, for CAAACTAGGTCACCGGAAGGTCAACGTCCGCATG the value was 7.37; for ATAGGTAGGTTAGCTGGGGTCATTCAGACTAGGC, 5.88; for TCTATTAGTTGACTAGGGCAACCGAAACAGCGGA, 0.566.
